Measurements published in PubChem BioAssay AID1533 (PCMD, 2009).
In all, about 160,000 compounds went through this assay and about 45 (0.03%) were called active. Cut-off read from the data, not from the text of the source: active = inhibition mostly above about 34% (no sharp cut-off); inconclusive = no clear call, values can overlap the other calls; inactive = mostly below about 22%. This excerpt belongs to a sample that is enriched for actives.

Molecular target: dTDP-4-dehydrorhamnose reductase (Mycobacterium tuberculosis (strain ATCC 25618 / H37Rv)) + dTDP-4-dehydrorhamnose 3,5-epimerase (Mycobacterium tuberculosis (strain ATCC 25618 / H37Rv)) (UniProt P9WH09+P9WH11)
Sequence (P9WH09 whole entry, looked up): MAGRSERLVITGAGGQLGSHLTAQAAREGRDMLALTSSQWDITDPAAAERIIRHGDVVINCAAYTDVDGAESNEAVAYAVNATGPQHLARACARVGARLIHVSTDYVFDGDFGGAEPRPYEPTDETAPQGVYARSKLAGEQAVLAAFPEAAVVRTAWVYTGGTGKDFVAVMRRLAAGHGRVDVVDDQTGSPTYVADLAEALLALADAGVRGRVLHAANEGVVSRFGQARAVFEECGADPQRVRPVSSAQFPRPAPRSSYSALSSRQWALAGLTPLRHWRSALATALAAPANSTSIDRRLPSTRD
Sequence (P9WH11 whole entry, looked up): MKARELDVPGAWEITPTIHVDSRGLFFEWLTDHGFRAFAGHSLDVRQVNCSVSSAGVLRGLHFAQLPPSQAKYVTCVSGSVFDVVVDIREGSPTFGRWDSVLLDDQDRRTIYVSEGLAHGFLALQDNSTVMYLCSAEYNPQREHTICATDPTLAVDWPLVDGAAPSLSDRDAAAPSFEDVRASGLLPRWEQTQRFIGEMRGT
Experiment: M. tuberculosis RmlC/RmlD coupled enzyme inhibitors, primary screen, biochemical, compound mixtures, 384-well, from 1536-well plates (AID 1533)
Conditions: RmlC+RmlD coupled enzyme assay, percent inhibition, primary screen in compound mixtures, stronger effect = higher value
[1] = measured here: mean retest inhibition, at 5.5 µM

O=C1[C@@H]2C(c3cccnc3)=NO[C@@H]2C(=O)N1c1ccc(Cl)cc1Cl
inhibition (at 3.6 µM): 13.9% (inactive)

O=C(CCS(=O)(=O)c1ccccc1Cl)Nc1ccc(S(=O)(=O)Nc2ncccn2)cc1
inhibition (at 3.6 µM): 10% (inactive)

CCc1cccc(CC)c1NC(=S)Nc1ccc2cn[nH]c2c1
inhibition (at 3.6 µM): -7.83% (inactive)

CCN1CCc2nc(NC(=O)c3cc(F)c(F)cc3Cl)sc2C1
inhibition (at 3.6 µM): -6.97% (inactive)

COc1cc(N/C=C2\CC(=O)NC(C)=C2C#N)cc(OC)c1OC
inhibition (at 3.6 µM): -11.2% (inactive)

CCC(C)(C)NC(=O)C(c1ccc(O)cc1)N(C(=O)Cn1nnc2ccccc21)c1ccc(NC(C)=O)cc1 (centres undefined)
inhibition (at 3.6 µM): 4.36% (inactive)

Cn1cc(S(=O)(=O)NC(c2ccccc2)c2ccccc2)c(=O)n(C)c1=O
inhibition (at 3.6 µM): -1% (inactive)

Oc1cccc2ccc(/C=C/c3ccc(Br)s3)nc12
inhibition (at 3.6 µM): -11.7% (inactive)

Cc1ccccc1C(=O)Nc1ccc(N2CCCCCC2)cc1
inhibition (at 3.6 µM): -4.06% (inactive)

Cc1cccn2c(CNCC(C)Oc3cccnc3)c(C(=O)N3CCOCC3)nc12 (centres undefined)
inhibition (at 3.6 µM): 7.78% (inactive)

Cc1ccc(NC(=O)NC2CCCCC2)cc1S(=O)(=O)N1CCOCC1
inhibition (at 3.6 µM): -9.91% (inactive)

COc1ccc(CNC(=O)C(Cc2ccccc2)n2cccc2)cc1 (centres undefined)
inhibition (at 3.6 µM): 6.07% (inactive)

O=C(Nc1ccc(-c2ccc3nncn3n2)cc1)C1CCCCC1
inhibition (at 3.6 µM): -6.47% (inactive)

CCOC(=O)C1CCN(C(=O)Nc2cccc(OC)c2)CC1
inhibition (at 3.6 µM): 1.02% (inactive)

COc1ccc(C(C(=O)NC(C)(C)C)N(C(=O)Cn2nnc3ccccc32)c2ccc(C(C)=O)cc2)cc1O (centres undefined)
inhibition (at 3.6 µM): 11.7% (inactive)

NC(=O)Cc1ccc2c(c1)[nH]c1ccccc12
inhibition (at 3.6 µM): -1.93% (inactive)

COC(=O)c1sc(SC)c(S(=O)(=O)C(C)C)c1N/N=C(\C#N)S(=O)(=O)c1ccccn1
inhibition (at 3.6 µM): 26.5% (inactive)

S=c1[nH]nc(Nc2ccccc2)s1
inhibition (at 3.6 µM): -6.55% (inactive)

CC(=O)NC(CC(=O)Nc1nccs1)c1ccccc1 (centres undefined)
inhibition (at 3.6 µM): 3.67% (inactive)

CC(=O)c1c(C)[nH]c(=S)c(C#N)c1-c1ccc(F)cc1
inhibition (at 3.6 µM): 10.4% (inactive)

COc1cccc(C(=O)n2ccc(-c3cccs3)n2)c1
inhibition (at 3.6 µM): 2.94% (inactive)

C/C(=C\c1ccco1)CN1CCC(N2CCC(C(=O)N3CCOCC3)CC2)CC1
inhibition (at 3.6 µM): 3.12% (inactive)

O=C(NCc1ccc(F)cc1)C1CCC(CNc2c(N3CCOCC3)c(=O)c2=O)CC1 (centres undefined)
inhibition (at 3.6 µM): 43.3% (inactive) | inhibition [1]: -8.27%

CC(C)c1c(O)nc(SCCOc2ccc(Cl)cc2)[nH]c1=O
inhibition (at 3.6 µM): 7.19% (inactive)

CCN(CC)CCn1cnc2c1c(=O)n(CCOC(=O)c1cc(OC)c(OC)c(OC)c1)c(=O)n2C
inhibition (at 3.6 µM): 3.47% (inactive)

COc1ccc(OC)c(-n2c(=S)[nH]c3cc(C(=O)N4CCCCC4)ccc3c2=O)c1
inhibition (at 3.6 µM): 4.34% (inactive)

CCn1c(SCC(=O)Nc2sc(C)c(C)c2C#N)nnc1C1CC1
inhibition (at 3.6 µM): -13.3% (inactive)

CC1=NN(c2ccccc2)C(=O)C1C(=O)c1ccc([N+](=O)[O-])cc1 (centres undefined)
inhibition (at 3.6 µM): 4.71% (inactive)

O=C1/C(=C/c2coc3ccc(O)cc3c2=O)SC(=S)N1c1ccccc1
inhibition (at 3.6 µM): -8.54% (inactive)

O=C1COc2ccc(C(=O)COC(=O)C3CC(O)CN3S(=O)(=O)c3ccc(Cl)cc3)cc2N1 (centres undefined)
inhibition (at 3.6 µM): -2.3% (inactive)

O=S(=O)(NCCc1csc(-c2ccccc2)n1)c1cccnc1
inhibition (at 3.6 µM): 4.16% (inactive)

CN1CCN(C2=NCCO2)CC1
inhibition (at 3.6 µM): -5.76% (inactive)

Cn1c(SCC(=O)Nc2ccc(Cl)cc2)nc(O)cc1=O
inhibition (at 3.6 µM): 3.67% (inactive)

O=C(NCc1cccnc1)C(=O)Nc1nc(-c2ccccc2)cs1
inhibition (at 3.6 µM): -5.87% (inactive)

COc1ccc(CCNC(=O)C(=O)Nc2ccc3nc4n(c(=O)c3c2)CCCCC4)cc1OC
inhibition (at 3.6 µM): -7.43% (inactive)

Cc1nc2nc(SCC(=O)c3ccccc3)[nH]c2cc1Br
inhibition (at 3.6 µM): 4.73% (inactive)

Cn1c(SCC(=O)c2ccc(F)cc2)nnc1-c1ccccn1
inhibition (at 3.6 µM): -3.85% (inactive)

CCC1CCCCN1C(=O)CSc1nc2c(c(=O)n(C)c(=O)n2C)n1C (centres undefined)
inhibition (at 3.6 µM): -9.61% (inactive)

O=C(Nc1nnc(COc2ccccc2)s1)Nc1ccccc1F
inhibition (at 3.6 µM): 3.12% (inactive)

c1csc(-c2nnc(COc3ncnc4sccc34)o2)c1
inhibition (at 3.6 µM): -7.72% (inactive)

Cc1cc(C)c(NC(=O)CN2C(=O)NC(Cc3ccccc3)C2=O)c(C)c1 (centres undefined)
inhibition (at 3.6 µM): 43.2% (inactive) | inhibition [1]: 7.39%

C/C(=N\NC(=S)NCc1ccccc1)C1CCCCC1
inhibition (at 3.6 µM): 5.23% (inactive)

CC(=O)Nc1ccc(NC(=O)CSc2nnc(COc3ccccc3C)n2CC2CCCO2)cc1 (centres undefined)
inhibition (at 3.6 µM): 7.46% (inactive)

Cc1ccccc1Nc1nc(N)nc(CSc2nnc3ccccn23)n1
inhibition (at 3.6 µM): 4.62% (inactive)

Cc1c(Cc2ccccc2)c(=O)oc2cc(OCC(N)=O)ccc12
inhibition (at 3.6 µM): -14.1% (inactive)

O=S(=O)(NC(=S)Nc1ccccc1)c1ccc(F)cc1
inhibition (at 3.6 µM): -3.25% (inactive)

CC(=O)c1sc(NC(=O)C2=NN(c3ccccc3)C(=O)CC2)nc1C
inhibition (at 3.6 µM): -9.61% (inactive)

Cc1ccc(SCc2c(C(=O)N/N=C/C3CC=CCC3)nnn2-c2nonc2N)cc1 (centres undefined)
inhibition (at 3.6 µM): 9.89% (inactive)

CN(CC(=O)Nc1ccccc1F)CC(=O)Nc1ccccc1Br
inhibition (at 3.6 µM): 27.7% (inactive)

O=C(NC1C2CC3CC(C2)CC1C3)c1ccc(N2CCNCC2)c([N+](=O)[O-])c1 (centres undefined)
inhibition (at 3.6 µM): -17.8% (inactive)

CCc1ccc(-n2c(SCc3cc(=O)n4cc(Br)ccc4n3)nc3[nH]ncc3c2=O)cc1
inhibition (at 3.6 µM): -10.8% (inactive)

CCN1C(=O)/C(=c2\s/c(=C3\Sc4ccccc4N3C)c(=O)n2C)N(C)C1=S
inhibition (at 3.6 µM): -7.72% (inactive)

O=C(COC(=O)/C=C/c1ccc2c(c1)OCO2)NC1CCS(=O)(=O)C1 (centres undefined)
inhibition (at 3.6 µM): -0.46% (inactive)

NS(=O)(=O)c1ccc(NC(=S)NC(=O)c2cccc(Br)c2)cc1
inhibition (at 3.6 µM): 4.21% (inactive)

O=S(=O)(NCc1ccco1)c1cnc(Cl)c(Cl)c1
inhibition (at 3.6 µM): 11.4% (inactive)

O=C(C[n+]1cc(-c2ccc(Cl)c(Cl)c2)n2c1CCC2)c1cccs1
inhibition (at 3.6 µM): 2.29% (inactive)

CN(C)C(=O)c1nc2ccc(Cl)cn2c1CNCc1cccc(OC(F)(F)F)c1
inhibition (at 3.6 µM): 10.5% (inactive)

CN(c1ccc(OCC(=O)NC2=NCCS2)cc1)S(=O)(=O)c1ccc(F)cc1
inhibition (at 3.6 µM): 9.17% (inactive)

CC(C)N(C(=O)CSc1nc(COc2ccccc2)nc2ccccc12)C(C)C
inhibition (at 3.6 µM): -5.31% (inactive)

CCOc1ccc(NC(=S)N2CCCCCC2)cc1
inhibition (at 3.6 µM): -16.4% (inactive)

C/C(=N/NC(=O)CC(=O)N/N=C(\C)c1ccc([N+](=O)[O-])cc1)c1ccc([N+](=O)[O-])cc1
inhibition (at 3.6 µM): 11.2% (inactive)

Cc1ccc(NC(=O)/C(=C\c2ccccc2)NC(=O)c2ccco2)cc1
inhibition (at 3.6 µM): 44% (inactive) | inhibition [1]: 3.08%

Cc1cc(N2CCN(c3ccc(F)cc3)CC2)n2ncnc2n1
inhibition (at 3.6 µM): 15.1% (inactive)

CCCCc1nnc(NC(=O)CSc2nc(N)cc(=O)[nH]2)s1
inhibition (at 3.6 µM): -1.44% (inactive)

Clc1ccc2nc(-c3ccccc3)nc(C(Cl)Cl)c2c1
inhibition (at 3.6 µM): 0.32% (inactive)

O=[N+]([O-])C(=c1ccc2c(c1)N1C3=C(CCCC3)CC3CCCCC31N=2)[N+](=O)[O-] (centres undefined)
inhibition (at 3.6 µM): -9.85% (inactive)

O=S(=O)(Nc1ccc(OC(F)(F)F)cc1)c1cccc2nonc12
inhibition (at 3.6 µM): 4.95% (inactive)

Fc1cccc2ncnc(OCc3ccccc3)c12
inhibition (at 3.6 µM): 3.36% (inactive)

COC(=O)c1ccc(COc2ccc(/C=N/NC(=O)C(=O)Nc3ccc(OC)cc3)cc2OC)o1
inhibition (at 3.6 µM): -13.4% (inactive)

CC(=O)Nc1ccc(CC#N)cc1
inhibition (at 3.6 µM): -7.92% (inactive)

CN(C)c1ccc(NC(=O)CSc2n[nH]c(-c3ccco3)n2)cc1
inhibition (at 3.6 µM): -3.13% (inactive)

COCCSc1nnc(NC(=O)c2cc(OC)c(OC)cc2[N+](=O)[O-])s1
inhibition (at 3.6 µM): 15.5% (inactive)

CC1CC1C(=O)OCC(=O)c1c(N)n(C)c(=O)n(C)c1=O (centres undefined)
inhibition (at 3.6 µM): -8.03% (inactive)

COc1ccc(/C=C/c2nnc(NC(=O)C(C)C)s2)cc1
inhibition (at 3.6 µM): 2.36% (inactive)

O=C1C2C3C=CC(C3)C2C(=O)N1c1ccc(-c2nc3ccccc3c(=O)o2)cc1 (centres undefined)
inhibition (at 3.6 µM): 1.56% (inactive)

CC(=O)NC(=S)Nc1ccc(NC(=O)c2cccnc2)cc1
inhibition (at 3.6 µM): 2.81% (inactive)
